How the values were obtained:
Experiment in all cases: log2 ratio of Biotin-Ahx-Ub-VS probe labelling (fragment/DMSO); higher = less target engagement (more negative = stronger competition), active = hit call of the paper (q ≤ 0.05, log2 ratio ≤ -1)
Conditions in all cases: compound concentration: 200 uM; treatment time: 3 h
USP34 = USP34 (UniProt Q70CQ2)
How it was run: (§1)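 Each value is an average log2 ratio of fragment to vehicle, tested by unpaired t-test. The underlying Spectronaut label-free quantities were global-median-normalised, and only proteins with ≥2 unique peptides were included. Triplicate HEK293T lysate samples (495 µg) were exposed to fragment at 200 µM or vehicle for 3 h, then to Biotin-Ahx-Ub-VS at 0.5 µM final for 1 h, before NeutrAvidin enrichment of labelled DUBs, LysC and trypsin digestion, and diaPASEF LC-MS/MS.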

USP36 = target: T1, USP36 (UniProt Q9P275)
T1 sequence (whole entry): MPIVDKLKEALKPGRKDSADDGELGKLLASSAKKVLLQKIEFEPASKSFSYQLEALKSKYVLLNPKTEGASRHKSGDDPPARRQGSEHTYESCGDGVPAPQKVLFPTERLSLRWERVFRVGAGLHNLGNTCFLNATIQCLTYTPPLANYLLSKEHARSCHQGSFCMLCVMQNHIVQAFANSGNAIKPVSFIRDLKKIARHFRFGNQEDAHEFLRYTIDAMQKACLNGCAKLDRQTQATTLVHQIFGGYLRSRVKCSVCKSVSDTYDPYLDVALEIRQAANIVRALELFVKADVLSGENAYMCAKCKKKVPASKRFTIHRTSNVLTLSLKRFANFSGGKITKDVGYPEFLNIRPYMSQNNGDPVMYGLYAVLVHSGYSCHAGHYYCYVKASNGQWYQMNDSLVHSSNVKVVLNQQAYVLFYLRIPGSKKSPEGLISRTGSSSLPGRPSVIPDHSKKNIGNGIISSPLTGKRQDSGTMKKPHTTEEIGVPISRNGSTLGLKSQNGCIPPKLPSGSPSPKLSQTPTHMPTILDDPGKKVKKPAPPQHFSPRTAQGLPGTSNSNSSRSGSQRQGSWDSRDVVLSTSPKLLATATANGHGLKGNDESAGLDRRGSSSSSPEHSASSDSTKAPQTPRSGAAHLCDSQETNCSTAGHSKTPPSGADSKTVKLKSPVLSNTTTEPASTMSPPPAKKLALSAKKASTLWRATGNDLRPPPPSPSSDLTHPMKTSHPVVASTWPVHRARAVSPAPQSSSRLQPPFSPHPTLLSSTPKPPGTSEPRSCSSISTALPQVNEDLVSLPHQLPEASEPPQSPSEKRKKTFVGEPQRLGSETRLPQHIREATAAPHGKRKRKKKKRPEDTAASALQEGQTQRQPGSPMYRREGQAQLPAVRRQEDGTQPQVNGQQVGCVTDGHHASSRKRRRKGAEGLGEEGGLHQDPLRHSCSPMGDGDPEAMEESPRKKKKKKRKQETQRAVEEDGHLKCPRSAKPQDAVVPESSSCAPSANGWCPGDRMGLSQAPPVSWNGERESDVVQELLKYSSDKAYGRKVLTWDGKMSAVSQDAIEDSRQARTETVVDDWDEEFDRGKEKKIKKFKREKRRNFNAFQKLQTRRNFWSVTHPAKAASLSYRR
How it was run: as §1

USP38 = target: T2, USP38 (UniProt Q8NB14)
T2 sequence (whole entry): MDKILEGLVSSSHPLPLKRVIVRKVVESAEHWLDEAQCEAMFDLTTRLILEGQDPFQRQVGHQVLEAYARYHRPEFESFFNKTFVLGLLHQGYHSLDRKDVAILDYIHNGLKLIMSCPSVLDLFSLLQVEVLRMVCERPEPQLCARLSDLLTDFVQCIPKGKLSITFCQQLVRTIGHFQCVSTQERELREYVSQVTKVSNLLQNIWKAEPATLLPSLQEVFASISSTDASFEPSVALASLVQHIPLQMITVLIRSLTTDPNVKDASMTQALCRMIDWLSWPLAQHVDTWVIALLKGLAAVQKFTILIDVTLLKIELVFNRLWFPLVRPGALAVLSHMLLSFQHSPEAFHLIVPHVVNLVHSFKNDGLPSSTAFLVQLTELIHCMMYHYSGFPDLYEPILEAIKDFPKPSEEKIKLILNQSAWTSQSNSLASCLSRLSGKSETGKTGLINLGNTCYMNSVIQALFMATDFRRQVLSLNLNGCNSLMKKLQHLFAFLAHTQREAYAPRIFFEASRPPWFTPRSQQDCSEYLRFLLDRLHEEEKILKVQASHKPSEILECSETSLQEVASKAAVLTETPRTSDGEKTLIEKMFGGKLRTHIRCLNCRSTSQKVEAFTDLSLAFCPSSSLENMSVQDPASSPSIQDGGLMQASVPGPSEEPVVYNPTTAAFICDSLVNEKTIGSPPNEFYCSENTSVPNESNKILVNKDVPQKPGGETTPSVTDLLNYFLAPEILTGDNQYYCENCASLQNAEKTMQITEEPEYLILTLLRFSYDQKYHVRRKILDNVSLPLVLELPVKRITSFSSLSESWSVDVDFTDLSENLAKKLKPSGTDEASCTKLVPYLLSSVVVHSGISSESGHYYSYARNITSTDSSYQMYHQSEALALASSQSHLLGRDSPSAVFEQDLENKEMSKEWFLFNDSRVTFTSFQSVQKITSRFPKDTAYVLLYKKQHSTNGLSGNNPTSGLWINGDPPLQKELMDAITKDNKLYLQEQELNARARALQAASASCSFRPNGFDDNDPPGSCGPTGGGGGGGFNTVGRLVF
How it was run: as §1

USP39 = target: T3, USP39 (UniProt Q53GS9)
T3 sequence (whole entry): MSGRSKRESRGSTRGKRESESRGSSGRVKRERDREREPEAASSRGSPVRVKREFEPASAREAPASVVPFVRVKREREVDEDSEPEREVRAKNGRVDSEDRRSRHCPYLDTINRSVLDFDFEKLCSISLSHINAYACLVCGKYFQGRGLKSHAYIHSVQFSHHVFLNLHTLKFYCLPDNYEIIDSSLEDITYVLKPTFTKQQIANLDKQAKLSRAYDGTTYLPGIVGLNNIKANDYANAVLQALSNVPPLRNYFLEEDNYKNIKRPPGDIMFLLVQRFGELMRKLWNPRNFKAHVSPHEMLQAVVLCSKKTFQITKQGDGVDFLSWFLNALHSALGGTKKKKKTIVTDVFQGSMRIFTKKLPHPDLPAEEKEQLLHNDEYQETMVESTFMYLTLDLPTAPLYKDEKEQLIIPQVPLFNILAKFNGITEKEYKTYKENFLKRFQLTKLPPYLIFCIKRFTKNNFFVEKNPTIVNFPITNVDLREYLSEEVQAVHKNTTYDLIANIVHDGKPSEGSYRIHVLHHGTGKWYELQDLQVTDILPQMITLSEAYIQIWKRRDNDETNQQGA
How it was run: as §1

USP4 = target: T4, USP4 (UniProt Q13107)
T4 sequence (whole entry): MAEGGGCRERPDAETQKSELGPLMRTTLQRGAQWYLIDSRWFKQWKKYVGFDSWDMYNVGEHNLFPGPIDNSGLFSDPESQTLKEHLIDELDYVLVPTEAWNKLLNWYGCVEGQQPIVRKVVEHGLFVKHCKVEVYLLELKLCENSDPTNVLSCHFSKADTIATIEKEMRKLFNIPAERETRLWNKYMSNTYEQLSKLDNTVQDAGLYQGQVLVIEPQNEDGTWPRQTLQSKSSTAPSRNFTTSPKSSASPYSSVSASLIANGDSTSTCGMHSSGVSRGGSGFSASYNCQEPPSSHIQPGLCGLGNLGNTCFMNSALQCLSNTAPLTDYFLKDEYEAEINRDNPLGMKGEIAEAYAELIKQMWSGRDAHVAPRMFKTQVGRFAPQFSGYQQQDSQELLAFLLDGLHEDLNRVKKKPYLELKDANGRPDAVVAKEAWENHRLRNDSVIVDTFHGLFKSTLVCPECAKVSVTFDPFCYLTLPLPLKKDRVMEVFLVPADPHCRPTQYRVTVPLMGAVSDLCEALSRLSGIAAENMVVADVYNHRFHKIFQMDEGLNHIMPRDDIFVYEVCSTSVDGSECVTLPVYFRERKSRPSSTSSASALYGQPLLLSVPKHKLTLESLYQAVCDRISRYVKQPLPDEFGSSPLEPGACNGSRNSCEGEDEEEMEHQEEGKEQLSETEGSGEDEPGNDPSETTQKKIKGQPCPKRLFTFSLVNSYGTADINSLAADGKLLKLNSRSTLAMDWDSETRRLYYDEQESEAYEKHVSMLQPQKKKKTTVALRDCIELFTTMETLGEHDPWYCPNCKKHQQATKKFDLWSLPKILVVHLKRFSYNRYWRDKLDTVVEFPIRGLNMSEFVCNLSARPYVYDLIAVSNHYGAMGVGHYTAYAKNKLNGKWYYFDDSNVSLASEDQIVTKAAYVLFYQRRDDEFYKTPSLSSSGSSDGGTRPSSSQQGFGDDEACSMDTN
How it was run: as §1

Measured: log2 ratio of Biotin-Ahx-Ub-VS probe labelling

Sequence of USP34 (Q70CQ2 whole entry, the tested form may be a part): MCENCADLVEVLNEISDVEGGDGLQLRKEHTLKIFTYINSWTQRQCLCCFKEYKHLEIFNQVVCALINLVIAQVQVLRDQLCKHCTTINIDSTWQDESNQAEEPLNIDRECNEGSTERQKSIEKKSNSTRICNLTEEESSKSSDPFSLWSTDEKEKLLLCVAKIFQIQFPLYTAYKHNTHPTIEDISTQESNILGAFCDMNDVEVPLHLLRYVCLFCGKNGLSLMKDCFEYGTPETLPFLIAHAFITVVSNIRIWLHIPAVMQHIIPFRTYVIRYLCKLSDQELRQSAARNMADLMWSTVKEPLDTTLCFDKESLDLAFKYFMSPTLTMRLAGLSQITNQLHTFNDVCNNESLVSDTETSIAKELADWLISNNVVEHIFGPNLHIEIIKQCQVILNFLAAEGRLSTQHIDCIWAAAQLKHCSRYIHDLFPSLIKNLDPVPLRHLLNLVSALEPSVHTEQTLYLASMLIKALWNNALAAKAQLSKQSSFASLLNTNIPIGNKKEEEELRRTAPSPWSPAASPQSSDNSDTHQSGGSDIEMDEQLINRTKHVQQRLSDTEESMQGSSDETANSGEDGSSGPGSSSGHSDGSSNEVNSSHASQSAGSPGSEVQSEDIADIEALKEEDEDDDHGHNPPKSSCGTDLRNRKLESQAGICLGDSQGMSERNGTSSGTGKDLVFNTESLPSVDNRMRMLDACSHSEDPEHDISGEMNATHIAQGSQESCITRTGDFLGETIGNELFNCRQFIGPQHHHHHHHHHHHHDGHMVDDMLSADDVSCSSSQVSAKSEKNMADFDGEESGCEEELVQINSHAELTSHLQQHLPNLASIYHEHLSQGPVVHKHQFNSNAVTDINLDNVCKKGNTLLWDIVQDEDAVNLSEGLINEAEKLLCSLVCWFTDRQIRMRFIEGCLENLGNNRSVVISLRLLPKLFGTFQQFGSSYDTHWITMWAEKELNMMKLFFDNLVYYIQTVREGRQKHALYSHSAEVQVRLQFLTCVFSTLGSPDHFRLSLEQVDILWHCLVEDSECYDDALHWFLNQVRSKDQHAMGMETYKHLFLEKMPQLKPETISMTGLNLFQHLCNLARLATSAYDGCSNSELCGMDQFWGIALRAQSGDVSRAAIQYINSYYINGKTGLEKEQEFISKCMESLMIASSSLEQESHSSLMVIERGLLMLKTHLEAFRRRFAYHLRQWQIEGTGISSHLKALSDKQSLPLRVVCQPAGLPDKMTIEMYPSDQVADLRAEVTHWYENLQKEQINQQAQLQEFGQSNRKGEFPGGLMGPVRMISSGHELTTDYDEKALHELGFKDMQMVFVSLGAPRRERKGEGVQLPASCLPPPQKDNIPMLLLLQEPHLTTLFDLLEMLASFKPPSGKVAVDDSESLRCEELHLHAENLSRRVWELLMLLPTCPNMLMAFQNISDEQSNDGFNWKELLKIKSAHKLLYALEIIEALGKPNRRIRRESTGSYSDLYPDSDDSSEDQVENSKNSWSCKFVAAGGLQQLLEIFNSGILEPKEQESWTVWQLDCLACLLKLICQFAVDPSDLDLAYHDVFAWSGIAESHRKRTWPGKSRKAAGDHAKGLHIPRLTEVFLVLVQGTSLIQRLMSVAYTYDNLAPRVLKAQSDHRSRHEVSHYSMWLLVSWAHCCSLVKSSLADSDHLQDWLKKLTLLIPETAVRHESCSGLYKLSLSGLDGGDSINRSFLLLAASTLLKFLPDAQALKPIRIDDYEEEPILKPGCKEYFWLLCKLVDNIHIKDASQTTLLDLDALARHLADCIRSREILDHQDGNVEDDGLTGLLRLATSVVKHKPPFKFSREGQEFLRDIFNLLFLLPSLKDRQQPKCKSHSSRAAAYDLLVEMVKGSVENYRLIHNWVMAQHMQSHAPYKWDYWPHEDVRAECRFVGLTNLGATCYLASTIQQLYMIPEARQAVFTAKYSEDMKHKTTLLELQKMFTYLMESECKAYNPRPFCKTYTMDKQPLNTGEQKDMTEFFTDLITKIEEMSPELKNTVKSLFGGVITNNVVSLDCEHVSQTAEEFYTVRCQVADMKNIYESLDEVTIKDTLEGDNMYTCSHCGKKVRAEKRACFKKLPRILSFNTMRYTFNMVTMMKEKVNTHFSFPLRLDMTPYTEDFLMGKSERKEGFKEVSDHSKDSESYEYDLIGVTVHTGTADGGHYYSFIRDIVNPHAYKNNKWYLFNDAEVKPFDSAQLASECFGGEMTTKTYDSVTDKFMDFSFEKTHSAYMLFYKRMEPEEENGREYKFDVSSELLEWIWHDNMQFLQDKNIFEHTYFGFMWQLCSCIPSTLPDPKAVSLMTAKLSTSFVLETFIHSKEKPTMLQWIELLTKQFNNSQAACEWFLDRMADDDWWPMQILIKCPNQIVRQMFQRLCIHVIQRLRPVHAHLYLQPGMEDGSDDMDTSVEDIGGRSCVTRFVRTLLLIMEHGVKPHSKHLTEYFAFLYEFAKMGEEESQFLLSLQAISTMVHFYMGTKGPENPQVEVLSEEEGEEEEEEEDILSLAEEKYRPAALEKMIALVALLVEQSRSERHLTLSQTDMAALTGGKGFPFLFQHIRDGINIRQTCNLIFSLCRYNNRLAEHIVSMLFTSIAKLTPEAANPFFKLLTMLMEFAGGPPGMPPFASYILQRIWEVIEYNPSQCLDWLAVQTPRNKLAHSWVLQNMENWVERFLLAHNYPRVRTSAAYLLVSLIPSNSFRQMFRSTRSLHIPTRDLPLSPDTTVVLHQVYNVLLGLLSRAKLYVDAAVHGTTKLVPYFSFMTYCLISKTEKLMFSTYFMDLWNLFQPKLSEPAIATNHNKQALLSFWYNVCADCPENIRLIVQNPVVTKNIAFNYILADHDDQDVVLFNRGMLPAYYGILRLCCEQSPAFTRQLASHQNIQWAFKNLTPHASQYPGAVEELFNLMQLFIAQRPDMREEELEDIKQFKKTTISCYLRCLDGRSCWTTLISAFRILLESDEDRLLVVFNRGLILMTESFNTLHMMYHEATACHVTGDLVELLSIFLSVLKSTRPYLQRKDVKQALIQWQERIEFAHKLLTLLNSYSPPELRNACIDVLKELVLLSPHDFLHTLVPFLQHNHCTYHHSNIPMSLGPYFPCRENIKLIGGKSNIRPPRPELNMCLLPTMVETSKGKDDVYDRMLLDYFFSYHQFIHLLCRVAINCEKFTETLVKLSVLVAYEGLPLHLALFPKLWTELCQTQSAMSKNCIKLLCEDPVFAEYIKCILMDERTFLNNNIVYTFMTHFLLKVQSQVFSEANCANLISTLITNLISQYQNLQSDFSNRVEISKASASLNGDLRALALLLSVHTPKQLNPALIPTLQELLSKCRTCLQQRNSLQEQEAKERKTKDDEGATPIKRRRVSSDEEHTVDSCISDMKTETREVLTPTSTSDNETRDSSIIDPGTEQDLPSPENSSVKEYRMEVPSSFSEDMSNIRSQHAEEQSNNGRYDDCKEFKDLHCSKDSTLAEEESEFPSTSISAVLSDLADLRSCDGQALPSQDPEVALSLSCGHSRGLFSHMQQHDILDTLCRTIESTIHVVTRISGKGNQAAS

Cl.O=C(CN1CCN(C(=O)CCl)CC1)Nc1ccc(F)cc1
inactive: USP34 0.1 | USP36 -0.231 | USP38 -0.043 | USP39 0.0696 | USP4 0.142

— the supplement of paper PMC11732987, “Enantioselective OTUD7B fragment discovery through chemoproteomics screening and high-throughput optimisation” (Communications Chemistry, 2025)
